Source: PubChem BioAssay
JMJD2A Tudor inh = qHTS Assay for Inhibitors of JMJD2A-Tudor Domain; 4.4% of 390,000 active; AID 504339, 2011; Lysine-specific demethylase 4A (Homo sapiens), O75164; AlphaScreen JMJD2A-Tudor / H3K4me3 peptide binding; Potency, µM (doses to about 114 µM), hits mostly inhibitors; note: nearly all actives have a fitted effect of over 50% in size
BAZ2B inh = qHTS Assay for Inhibitors of BAZ2B | 4.4% of 360,000 active | Potency, µM (titrated, usually from 114 µM), actives largely listed as inhibitors | AlphaScreen BAZ2B-H3K14Ac peptide displacement | Bromodomain adjacent to zinc finger domain protein 2B (Homo sapiens), Q9UIF8; note: nearly all actives have a fitted effect of over 60% in size
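In this displacement format the biotinylated H3(5-23) peptide acetylated at Lys14 serves as ligand at 50 nM, with BAZ2B at 50 nM in PBS pH 7.4 containing 0.01% Tween-20. Donor and acceptor beads are 10 ug/mL final.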
PLK1 PBD block = qHTS for Inhibitors of PLK1-PDB (polo-like kinase 1 - polo-box domain): Primary Screen; 2.8% of 360,000 active; Potency, µM, actives largely listed as inhibitors; Plk1 PBD binding of FITC phosphopeptide, fluorescence polarization; Serine/threonine-protein kinase PLK1 (Homo sapiens), P53350; note: series mostly up to about 57 µM; nearly all actives have a fitted effect of over 65% in size
Target sequence (P53350 whole entry, looked up, the tested form may be a part): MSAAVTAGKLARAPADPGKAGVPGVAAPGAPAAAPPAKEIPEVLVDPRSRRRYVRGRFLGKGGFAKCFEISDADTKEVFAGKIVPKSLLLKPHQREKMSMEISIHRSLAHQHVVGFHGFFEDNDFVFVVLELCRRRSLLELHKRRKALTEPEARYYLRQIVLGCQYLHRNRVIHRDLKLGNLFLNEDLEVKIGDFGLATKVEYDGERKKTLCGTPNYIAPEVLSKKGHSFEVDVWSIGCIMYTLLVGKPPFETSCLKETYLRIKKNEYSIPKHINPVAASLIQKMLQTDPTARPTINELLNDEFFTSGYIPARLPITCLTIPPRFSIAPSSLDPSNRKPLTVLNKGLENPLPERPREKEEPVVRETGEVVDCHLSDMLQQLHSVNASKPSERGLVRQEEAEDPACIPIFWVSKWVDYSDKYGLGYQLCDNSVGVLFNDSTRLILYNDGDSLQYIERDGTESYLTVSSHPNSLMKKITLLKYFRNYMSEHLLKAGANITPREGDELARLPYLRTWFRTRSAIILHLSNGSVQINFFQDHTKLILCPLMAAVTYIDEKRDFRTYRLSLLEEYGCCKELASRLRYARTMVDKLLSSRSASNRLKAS
HP1b binding inh = HTS for Inhibitors of HP1-beta Chromodomain Interactions with Methylated Histone Tails | Chromobox protein homolog 1 (Homo sapiens), P83916 | AlphaScreen HP1-beta / biotin-H3K9me3 peptide binding | Potency, µM (highest dose often 114 µM), most hits filed as inhibitors | 0.56% of 390,000 active; note: nearly all actives have a fitted effect of over 70% in size
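AlphaScreen: HP1-beta (50 nM) preformed 30 min with biotin-H3(1-18)K9me3 peptide (50 nM) in PBS pH 7.4, 0.01% Tween-20. Compound added for 30 min at RT, then streptavidin donor/nickel chelate acceptor beads (10 ug/mL) for 30 min.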
VDR inh = Inhibitors of the vitamin D receptor (VDR): qHTS; Vitamin D3 receptor (Homo sapiens), P11473; VDR-SRC2-3 peptide fluorescence polarization, 2 h; Potency, µM, usual class: inhibitors; 0.93% of 400,000 active; AID 504847, 2011
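After 23 nl compound addition and a short centrifugation, plates sat for 2 hours at ambient temperature; polarization of fluorescence then indicated loss of VDR binding to peptide SRC2-3.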
G9a inh = qHTS Assay for Inhibitors of Histone Lysine Methyltransferase G9a | G9a H3K9 monomethylation, AlphaScreen, 2 h | Potency, µM (titrated, usually from 102 µM), actives largely listed as inhibitors | 8.8% of 350,000 active | AID 504332, 2011; note: nearly all actives have a fitted effect of over 75% in size
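Methyltransferase reactions run at room temperature for 2 h (20 nM enzyme, 500 nM biotin-H3K9 peptide, 20 uM SAM) after a 15 min compound preincubation; product detected by AlphaScreen beads and anti-H3K9me1 antibody.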
Of the large screens only hits and unclear results are named; the others gave an inactive call. In the library only some 11% were active in any assay of this set; here they are far more common. Calls come from the whole dose curve; as a rule, active = well fitted curve in the direction sought with a large enough effect; inconclusive = small, poorly fitted or top-dose-only effect, or another doubt; inactive = no such curve, though single readings can be large; an effect the other way counts as inactive or inconclusive.

CSCCC(c1nc2ccccc2[nH]1)n1c(=O)c(-c2cc3ccccc3[nH]2)nc2ccccc21 (stereo not given)	none (no result: JMJD2A Tudor inh, BAZ2B inh, HP1b binding inh, VDR inh, G9a inh)
Cc1ccc2c(c1)sc(C)[n+]2CCCS(=O)(=O)[O-]	VDR inh 28µM, G9a inh inconclusive
Cc1ccc(NNC(=O)c2ccno2)cc1C	JMJD2A Tudor inh 79µM, PLK1 PBD block inconclusive, VDR inh inconclusive, G9a inh 6.3µM
CN1C(=O)N(CC(=O)Nc2cccc(S(=O)(=O)N(C)c3ccccc3)c2)C(=O)C12CCCCC2	G9a inh 56µM
Cc1ccc(S(=O)(=O)N2CCN(C(=O)CSc3nnc(C)c(=O)[nH]3)CC2)cc1	G9a inh 56µM
C[n+]1nc(Nc2ccccc2)sc1-c1ccc(O)cc1	G9a inh inconclusive
CCCCCn1c(CN2CCN(c3ccc(OC)cc3)CC2)nc2c1c(=O)[nH]c(=O)n2C	JMJD2A Tudor inh inconclusive, G9a inh inconclusive (no result: PLK1 PBD block)
Cn1c(C(=O)NCCN2CCCCCC2)cc2c(=O)n(C)c3ccccc3c21	BAZ2B inh inconclusive, G9a inh 35µM
CCC(=O)Nc1ccc(Cl)c(NC(=S)NC(C)=O)c1	G9a inh 28.2µM
CC(C)COP(=O)(c1ccc(N(C)C)cc1)C(O)c1ccncc1 (stereo not given)	G9a inh inconclusive
Cc1cc(O)c(C(C)C)cc1N=C1CSC(=O)N1	PLK1 PBD block inconclusive, G9a inh inconclusive
COc1ccc2nc(NC(=S)N(C)C)sc2c1	JMJD2A Tudor inh 25µM, BAZ2B inh inconclusive, PLK1 PBD block 5.3µM, HP1b binding inh inconclusive, VDR inh inconclusive, G9a inh 1.4µM
COc1ccc(OC)c(NC(=O)c2cn3c4c(ccc(Cl)c4c2=O)OC(C)C3)c1 (stereo not given)	none (no result: PLK1 PBD block)
COc1ccc(S(=O)(=O)N2CCOCC2)cc1C(=O)N1CCCC1	none
CN(CC(=O)Nc1ncn[nH]1)S(=O)(=O)c1ccc(Cl)cc1	JMJD2A Tudor inh inconclusive, BAZ2B inh 50.1µM, G9a inh 89.1µM
O=C(CCn1ccc2cc(S(=O)(=O)N3CCCC3)ccc21)NCc1ccccc1Cl	none (no result: PLK1 PBD block)
O=C(Nc1ccc(C2=NCCN2)cc1)c1ccc(C(=O)Nc2ccc(C3=NCCN3)cc2)c(Cl)c1	JMJD2A Tudor inh 56.2µM, HP1b binding inh inconclusive, G9a inh 25.1µM
CC(C)(C)[C@H]1COC(=O)CCC/C=C/C[C@H](CC(=O)N(CCO)Cc2ccccc2)C(=O)N1	none (no result: BAZ2B inh, G9a inh)
C=CCc1cccc(/C=N/n2c(C)nnc2C)c1O	JMJD2A Tudor inh inconclusive
Cc1ccc(C2c3c(oc4ccc(Cl)cc4c3=O)C(=O)N2CCCN2CCOCC2)o1 (stereo not given)	G9a inh inconclusive (no result: JMJD2A Tudor inh, PLK1 PBD block, HP1b binding inh, VDR inh)
O=S(=O)(c1ccccc1)N1CCN(c2nc(C3CC3)nc3ccccc23)CC1	none (no result: BAZ2B inh, PLK1 PBD block, HP1b binding inh, VDR inh, G9a inh)
Cc1ccc(OCc2nnc(SCC(=O)c3ccccc3)n2Cc2ccco2)cc1	JMJD2A Tudor inh inconclusive, G9a inh inconclusive
Cc1ccccc1Cn1c(Oc2ccccc2F)nc2c1c(=O)n(C)c(=O)n2C	none (no result: PLK1 PBD block)
O=C(Cn1cc(COc2ccc3ccccc3c2)nn1)NS(=O)(=O)c1cccc(OC(F)F)c1	none (no result: JMJD2A Tudor inh, BAZ2B inh, HP1b binding inh, VDR inh, G9a inh)
CC1(C)CC(=O)C(C(=O)C2CCN(S(=O)(=O)c3ccccc3)CC2)C(=O)C1	JMJD2A Tudor inh 100µM
COc1ccc(S(=O)(=O)c2c(N)n(Cc3ccco3)c3nc4ccccc4nc23)cc1	PLK1 PBD block inconclusive, G9a inh 45µM
COc1ccc(N2C(=O)/C(=C3/C=CC=CN3C)SC2=S)cc1	VDR inh inconclusive, G9a inh 45µM
NC(=S)N/N=C/c1c[nH]c2ccc(OCc3ccccc3)cc12	JMJD2A Tudor inh inconclusive, BAZ2B inh 35µM, PLK1 PBD block inconclusive, G9a inh 40µM
COc1ccccc1CNC(=O)COC(=O)CNS(=O)(=O)c1ccc(C)cc1	G9a inh 71µM
O=C(O)c1ccc(Nc2ncnc3ccccc23)cc1	none
Cc1nn(S(=O)(=O)c2ccc(Br)cc2)c(C)c1S(=O)(=O)N1CCOCC1	BAZ2B inh inconclusive, G9a inh 40µM
CCOCCCNC(=S)N(Cc1ccccc1)Cc1nc2ccccc2c(=O)[nH]1	PLK1 PBD block inconclusive, G9a inh 10µM
O=C(CCN1CCCCCC1)Nc1ccc2c(c1)OCCO2	JMJD2A Tudor inh 5µM, BAZ2B inh 56µM, HP1b binding inh inconclusive, G9a inh inconclusive
Cc1ccc2nc(Cl)c3cc(C(=O)NCCCN(C)Cc4ccccc4)sc3c2c1	JMJD2A Tudor inh inconclusive, BAZ2B inh 22µM, G9a inh inconclusive (no result: PLK1 PBD block)
Cc1oc2cc(O)ccc2c(=O)c1Oc1ccccc1	JMJD2A Tudor inh inconclusive, PLK1 PBD block 3µM (no result: G9a inh)
O=S(=O)(NCc1nc2cccnc2n1Cc1ccccc1Cl)c1ccc2c(c1)CCCC2	none (no result: PLK1 PBD block)
Cc1cc2c(cc1S(=O)(=O)N(C)CC(=O)Nc1ccc(C#N)cc1)OCC(=O)N2	none (no result: PLK1 PBD block)
Cc1nn(S(=O)(=O)c2ccc(Cl)cc2)c(C)c1S(=O)(=O)N1CCOCC1	JMJD2A Tudor inh inconclusive, G9a inh inconclusive
O=C(O)CCCNc1cc(N2CCN(C3CCCCC3)CC2)c2noc3c2c1C(=O)c1ccccc1-3	JMJD2A Tudor inh 35.5µM, BAZ2B inh 31.6µM, HP1b binding inh 22.4µM, VDR inh inconclusive, G9a inh 15.8µM (no result: PLK1 PBD block)
S=c1[nH]nc(Cc2n[nH]c(=S)n2-c2ccccc2)n1-c1ccccc1	JMJD2A Tudor inh 8.9µM, G9a inh 10µM
Cc1nc(C)c(-c2csc(Nc3ncccc3C)n2)s1	none (no result: G9a inh)
N#Cc1ccccc1OCc1cn(CC(=O)c2ccc(O)cc2)nn1	JMJD2A Tudor inh 20µM, PLK1 PBD block 24µM, VDR inh inconclusive (no result: BAZ2B inh, G9a inh)
CCN(CC)C(=O)C1CCN(c2cc(C)nc3c(-c4ccc(OC)c(OC)c4)c(C)nn23)CC1	none (no result: PLK1 PBD block)
COc1ccc(CCNS(=O)(=O)c2csc(C(N)=O)c2)cc1OC	none
COc1ccc(N2CCN(CC(=O)Nc3ccccc3C(=O)NCc3ccccc3)CC2)cc1	JMJD2A Tudor inh 56µM, BAZ2B inh 45µM, HP1b binding inh inconclusive, G9a inh inconclusive
O=C(CN1CCN(c2ncc(C(F)(F)F)cc2Cl)CC1)NCCNc1ncc(C(F)(F)F)cc1Cl	none
CSc1cnn(-c2ccccc2)c(=O)c1SC	PLK1 PBD block inconclusive
COc1cccc(CN(C)CC(=O)Nc2cccc(S(=O)(=O)N(C)c3ccccc3)c2)c1OC	none (no result: BAZ2B inh, G9a inh)
C[C@H](CO)N1C[C@H](C)[C@@H](CN(C)S(=O)(=O)c2cccs2)Oc2c(NS(=O)(=O)c3cn(C)cn3)cccc2C1=O	none (no result: BAZ2B inh, G9a inh)
N#C/C(=C\c1ccncc1)C(N)=O	none
CCOc1ccc2nc(SCC(=O)NCc3ccc(OC)c(OC)c3)[nH]c2c1	PLK1 PBD block 27µM, VDR inh inconclusive
Cc1cc(O)c(C(C)C)cc1N=Nc1ccccc1C(=O)O	JMJD2A Tudor inh inconclusive, BAZ2B inh inconclusive, HP1b binding inh inconclusive, G9a inh 40µM
